Compounds without any hit were thinned out: in the full panel of roughly 83,000, 20% have a hit.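 96-well plates, one dose, 48 hours. Percent growth reported; active if below 10.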 Activity calls are given as the source filed them.
Experiments:
Assay in all cases: NCI-60 one-dose screen, 48 h (100 = growth as untreated, 0 = no growth, -100 = all killed)
Settings in all cases: 10 µM unless noted
SR leukemia = tested on: SR leukemia
RPMI-8226 leukemia = tested on: RPMI-8226 leukemia
OVCAR-8 ovarian = tested on: OVCAR-8 ovarian
OVCAR-5 ovarian = tested on: OVCAR-5 ovarian
OVCAR-4 ovarian = tested on: OVCAR-4 ovarian
SK-OV-3 ovarian = tested on: SK-OV-3 ovarian
IGROV1 ovarian = tested on: IGROV1 ovarian
OVCAR-3 ovarian = tested on: OVCAR-3 ovarian
HS 578T breast = tested on: HS 578T breast
NCI/ADR-RES ovarian = tested on: NCI/ADR-RES ovarian

Measured: growth

Cc1ccc2c(/C=C/C(=O)c3cc(CN4CCOCC4)c(O)c4nc(C)ccc34)cc(CN3CCOCC3)c(O)c2n1
inactive: OVCAR-8 ovarian 11.1% | HS 578T breast 29.6%
active: SR leukemia 6.56% | RPMI-8226 leukemia 2.37% | OVCAR-5 ovarian 0.618% | OVCAR-4 ovarian -74.3% | SK-OV-3 ovarian -1.75% | IGROV1 ovarian 2.95% | OVCAR-3 ovarian -13.2% | NCI/ADR-RES ovarian 8.34%

Cc1nc2ccccc2c(/C=C/c2ccc(F)cc2)c1C(=O)/C=C/c1ccccc1
inactive: OVCAR-4 ovarian 36.4% | SK-OV-3 ovarian 56% | IGROV1 ovarian 13.6% | HS 578T breast 22.4%
active: SR leukemia 8.92% | RPMI-8226 leukemia 1.46% | OVCAR-8 ovarian 2.09% | OVCAR-5 ovarian -22% | OVCAR-3 ovarian -15.4% | NCI/ADR-RES ovarian 2.57%

Cc1c2ccccc2nc2cc3c(cc12)[C@H]1CC[C@]2(C)C(=O)CC[C@H]2[C@@H]1CC3
inactive: SR leukemia 92.9% | RPMI-8226 leukemia 79.5% | OVCAR-8 ovarian 92.5% | OVCAR-5 ovarian 97.6% | OVCAR-4 ovarian 95.8% | SK-OV-3 ovarian 124% | IGROV1 ovarian 101% | OVCAR-3 ovarian 104% | HS 578T breast 86.3% | NCI/ADR-RES ovarian 103%

N=C(N)c1ccc(OCCSCCOc2ccc(C(=N)N)cc2)cc1
inactive: SR leukemia 73.1% | RPMI-8226 leukemia 73.9% | OVCAR-8 ovarian 64% | OVCAR-5 ovarian 77.6% | OVCAR-4 ovarian 64.7% | SK-OV-3 ovarian 82% | IGROV1 ovarian 93.3% | OVCAR-3 ovarian 86.4% | HS 578T breast 85.4% | NCI/ADR-RES ovarian 97.7%

COc1ccc(-c2cn(Cc3cc4ccccc4s3)nn2)cc1OCCN1CCCCC1
active: SR leukemia 1.37%
inactive: RPMI-8226 leukemia 28.5% | OVCAR-8 ovarian 83.2% | OVCAR-5 ovarian 80.5% | OVCAR-4 ovarian 68.2% | SK-OV-3 ovarian 93.1% | IGROV1 ovarian 80.8% | OVCAR-3 ovarian 74.6% | HS 578T breast 51.3% | NCI/ADR-RES ovarian 75.4%

CC1=C2CC/C(C)=C/CC[C@]3(C)O[C@H]3CC/C(C)=C/[C@H]2OC1
inactive: SR leukemia 87.6% | RPMI-8226 leukemia 93.6% | OVCAR-8 ovarian 95.8% | OVCAR-5 ovarian 81.3% | OVCAR-4 ovarian 95.2% | SK-OV-3 ovarian 95.7% | IGROV1 ovarian 103% | OVCAR-3 ovarian 110% | HS 578T breast 108% | NCI/ADR-RES ovarian 87.7%

CC1(C)CC[C@]2(CO)CC[C@]3(C)[C@](O)([C@H](O)C[C@@H]4[C@@]5(C)CCCNC(C)(C)[C@@H]5CC[C@]43C)[C@@H]2C1
inactive: RPMI-8226 leukemia 74.4% | OVCAR-8 ovarian 101% | OVCAR-5 ovarian 106% | OVCAR-4 ovarian 96.2% | SK-OV-3 ovarian 98.2% | IGROV1 ovarian 102% | OVCAR-3 ovarian 101% | HS 578T breast 98.9% | NCI/ADR-RES ovarian 100%
active: SR leukemia 3.98%

O=C(NC1CCC(Br)CC1)C1CCCC(S(=O)(=O)NC2CCCCC2)C1 (stereo not given)
active: RPMI-8226 leukemia 2.82% [25 µM] | OVCAR-8 ovarian 7.56% [25 µM] | OVCAR-4 ovarian 4.59% [25 µM] | SK-OV-3 ovarian 1.87% [25 µM] | NCI/ADR-RES ovarian 3.69% [25 µM]
inactive: SR leukemia 21.1% [25 µM] | OVCAR-5 ovarian 39.2% [25 µM] | IGROV1 ovarian 27.4% [25 µM] | OVCAR-3 ovarian 14.3% [25 µM] | HS 578T breast 46.1% [25 µM]

COC(=O)c1c2c(c[n+]([O-])c1C)C(=O)C=C(NCc1ccccc1)C2=O
active: SR leukemia -10.3% | RPMI-8226 leukemia -22.6% | OVCAR-8 ovarian -60.4% | OVCAR-5 ovarian -90% | OVCAR-4 ovarian -98.8% | SK-OV-3 ovarian -87.6% | IGROV1 ovarian -66.9% | OVCAR-3 ovarian -68.7% | HS 578T breast -15.5% | NCI/ADR-RES ovarian -12.1%

CN(C)CCn1c(=O)c2ccccc2n2nc3ccccc3c12
inactive: SR leukemia 46.8% | RPMI-8226 leukemia 101% | OVCAR-8 ovarian 79.2% | OVCAR-5 ovarian 105% | OVCAR-4 ovarian 83.9% | SK-OV-3 ovarian 94.5% | IGROV1 ovarian 74.9% | OVCAR-3 ovarian 99.2% | HS 578T breast 97.8% | NCI/ADR-RES ovarian 76.7%

CCOC(=O)CNC1=C(Cl)C(=O)N(Cc2ccc(Cl)cc2)C1=O
inactive: SR leukemia 105% | RPMI-8226 leukemia 96.6% | OVCAR-8 ovarian 100% | OVCAR-5 ovarian 96.2% | OVCAR-4 ovarian 101% | SK-OV-3 ovarian 99.6% | IGROV1 ovarian 97.9% | OVCAR-3 ovarian 105% | HS 578T breast 101% | NCI/ADR-RES ovarian 104%

CCC(C)(C)c1ccc(Nc2ccc(Nc3ccc(C(C)(C)CC)cc3)cc2)cc1
inactive: SR leukemia 87.7% | RPMI-8226 leukemia 76.8% | OVCAR-8 ovarian 87.7% | OVCAR-5 ovarian 93.8% | OVCAR-4 ovarian 89.2% | SK-OV-3 ovarian 89.7% | IGROV1 ovarian 95.3% | OVCAR-3 ovarian 89.9% | HS 578T breast 88.9% | NCI/ADR-RES ovarian 91.7%

COc1cc(/C=C/c2cc(/C=C/c3ccc(O)c(OC)c3)n(C(=O)Nc3ccc(Cl)cc3)n2)ccc1O
active: SR leukemia 1.52% | RPMI-8226 leukemia 2.91% | OVCAR-8 ovarian -19.8% | SK-OV-3 ovarian -0.374% | IGROV1 ovarian 9.93% | OVCAR-3 ovarian -11% | HS 578T breast 8.23%
inactive: OVCAR-5 ovarian 10.9% | OVCAR-4 ovarian 13.3% | NCI/ADR-RES ovarian 17.5%

CCN(CC)c1ccc(-c2cc(-c3cc(OC)c(OC)c(OC)c3)nc(N3CCC(O)CC3)c2C#N)cc1
active: RPMI-8226 leukemia -11.8% | OVCAR-5 ovarian 2.43% | SK-OV-3 ovarian -5.1% | IGROV1 ovarian 2.12% | OVCAR-3 ovarian -58.6% | HS 578T breast -13.8% | NCI/ADR-RES ovarian 5.08%
inactive: SR leukemia 12% | OVCAR-8 ovarian 10.6% | OVCAR-4 ovarian 40.5%

Source: PubChem BioAssay (NCI)
